Measured values from ChEMBL document CHEMBL1201862, “PubChem BioAssay data set” (2004).
Among all 400,000 compounds or so, about 2,100 (0.53%) were called active. Another 14% or so got no clear call; they are omitted. This is one part of a sample in which actives are shown more often than they occur. How the calls were made is not given here.

Each molecule was assayed against Ataxin-2 (Homo sapiens) (UniProt Q99700) (assay: qHTS for Inhibitors of ATXN expression.).
Assay type: functional

Ataxin-2 (Homo sapiens), sequence (Q99700 whole entry): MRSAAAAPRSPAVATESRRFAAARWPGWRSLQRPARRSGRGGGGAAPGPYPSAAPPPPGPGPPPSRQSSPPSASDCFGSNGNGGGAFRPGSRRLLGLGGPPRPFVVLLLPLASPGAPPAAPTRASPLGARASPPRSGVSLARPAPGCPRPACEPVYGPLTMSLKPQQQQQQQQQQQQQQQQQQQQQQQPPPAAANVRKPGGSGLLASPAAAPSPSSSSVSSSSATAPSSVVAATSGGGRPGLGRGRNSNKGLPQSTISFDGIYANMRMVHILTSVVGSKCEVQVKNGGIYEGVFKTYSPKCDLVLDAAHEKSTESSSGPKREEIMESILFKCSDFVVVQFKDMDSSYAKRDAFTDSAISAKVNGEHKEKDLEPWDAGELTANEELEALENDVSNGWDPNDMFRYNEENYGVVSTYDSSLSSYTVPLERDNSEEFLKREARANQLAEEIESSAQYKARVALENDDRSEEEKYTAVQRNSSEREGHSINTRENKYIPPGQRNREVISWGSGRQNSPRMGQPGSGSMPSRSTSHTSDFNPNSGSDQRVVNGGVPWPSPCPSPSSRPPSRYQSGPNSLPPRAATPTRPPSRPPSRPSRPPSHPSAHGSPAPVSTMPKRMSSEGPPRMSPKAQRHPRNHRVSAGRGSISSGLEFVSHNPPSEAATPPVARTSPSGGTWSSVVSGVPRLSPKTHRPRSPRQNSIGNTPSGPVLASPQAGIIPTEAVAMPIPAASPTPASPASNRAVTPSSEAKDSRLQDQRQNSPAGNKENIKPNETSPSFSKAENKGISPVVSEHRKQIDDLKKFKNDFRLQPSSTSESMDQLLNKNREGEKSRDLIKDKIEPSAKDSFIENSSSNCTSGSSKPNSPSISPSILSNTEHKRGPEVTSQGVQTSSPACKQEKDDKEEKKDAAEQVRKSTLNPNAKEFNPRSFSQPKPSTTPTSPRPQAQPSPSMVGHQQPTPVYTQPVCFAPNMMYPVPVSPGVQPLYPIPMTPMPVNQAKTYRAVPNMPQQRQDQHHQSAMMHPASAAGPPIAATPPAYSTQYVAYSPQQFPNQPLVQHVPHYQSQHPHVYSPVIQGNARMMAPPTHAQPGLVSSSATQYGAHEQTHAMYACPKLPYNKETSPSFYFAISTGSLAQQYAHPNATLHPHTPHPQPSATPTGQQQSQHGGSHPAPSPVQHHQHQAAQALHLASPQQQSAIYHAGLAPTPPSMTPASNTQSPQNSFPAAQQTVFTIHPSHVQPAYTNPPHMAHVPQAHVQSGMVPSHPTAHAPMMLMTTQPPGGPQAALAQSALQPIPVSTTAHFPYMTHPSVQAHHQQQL

Row | SMILES | Potency
1 | O=C1N=C(Nc2nc3ccccc3[nH]2)c2ccccc21 | inactive
2 | CN1CCN(c2nc3ccccn3c(=O)c2C=C(C#N)C#N)CC1 | inactive
3 | CCOc1ccccc1/N=c1\oc2cc(O)ccc2cc1C(=O)NCC1CCCO1 (stereo not drawn) | inactive
4 | O=C(CCCCCn1c(=S)[nH]c2ccc(N3CCOCC3)cc2c1=O)NCc1ccc2c(c1)OCO2 | inactive
5 | O=C(/C=C/c1cn(CC(O)CN2CCCCC2)c2ccccc12)c1ccccc1 (stereo not drawn) | inactive
6 | CCCCCCNC(=O)O[C@H]1Cn2c(=O)n(CCCCCC)c(=O)n2[C@@H]2CN(S(=O)(=O)c3ccc(C)cc3)C[C@]12O | 25.1 µM (active)
7 | Cc1c(O[C@@H]2O[C@H](CO)[C@@H](O)[C@H](O)[C@H]2O)ccc2c1oc(=O)c1ccccc12 | inactive
8 | CCc1ccc(/C=C(/C#N)c2nc(-c3ccc(C)cc3)cs2)cc1 | inactive
9 | CN(C)CCN=c1cc(-c2ccccc2)oc2ccc(Cl)cc12 | inactive
10 | Cc1ccc(S(=O)(=O)Nc2nc3n(n2)C(c2ccc(F)cc2)C=C(c2ccccc2)N3)cc1 (stereo not drawn) | inactive
11 | Cc1csc(SCC(=O)NC(=O)NC(C)(C)C)n1 | inactive
12 | Cc1ccc(C)c(N2CCN(C(=O)CCC(=O)Nc3ccc4nc(N5CCCCC5)cc(C)c4c3)CC2)c1 | inactive
13 | COc1ccc(-n2nc(C(=O)NCC(=O)Nc3ccc(F)cc3)c3ccccc3c2=O)cc1 | inactive
14 | Cc1nc2ccc(C(=O)Nc3cccc(OCC(=O)N(C)C)c3)cn2c1N(C)CC1CCCCC1 | 35.5 µM (active)
15 | CCOC(=O)N1C(=O)[C@@](c2ccc(Cl)cc2)(C(C)C)N1C(=O)OCC | 31.6 µM (active)
16 | COCCC(=O)NCC1Cc2cc(Cl)cc(-c3ccc4[nH]ccc4c3)c2O1 (stereo not drawn) | inactive
17 | Cc1csc(NC(=O)C2CCN(C(=O)c3ccccc3C)CC2)n1 | inactive
18 | Cc1ccc(-c2ccc(S(=O)(=O)N3CC(C)OC(C)C3)cc2)cc1 (stereo not drawn) | inactive
19 | O=C(Cn1sc2ccccc2c1=O)Nc1ccccc1 | 39.8 µM (active)
20 | CCOC(=O)C1(Cc2ccccc2C(F)(F)F)CCN(CC(O)CO)CC1 (stereo not drawn) | inactive
21 | CC(C)[C@H](NS(=O)(=O)c1ccccc1F)C(=O)NC1CCCCC1 | inactive
22 | CN(C)CCNC(=O)c1cccc(-c2cnc3c(NC=O)cc(-c4cc(F)c(F)c(F)c4)cn23)c1 | 25.1 µM (active)
23 | Cc1ccc(S(=O)(=O)N2CCOCC2)cc1C(=O)N1C(=O)c2cccc(N)c2C1=O | inactive

Row | SMILES | Potency
24 | Cc1ccc(NC(=O)Cn2c(O)c(N=NC(=O)c3cc4ccccc4cc3O)c3ccccc32)cc1 | 8.91 µM (active)
25 | Cc1cccc(Cn2c(CN3CCC(C(=O)NCc4cccnc4)CC3)cc3ccccc32)c1 | 22.4 µM (active)
26 | COc1ccc(C(=O)/C=C/C(=O)N(CC(=O)NC2CCCCC2)Cc2ccc(F)cc2)c(O)c1 | 28.2 µM (active)
27 | CN(C(=O)COC(=O)/C=C/c1ccc2ccccc2n1)C1CCS(=O)(=O)C1 (stereo not drawn) | inactive
28 | Cc1ccc(S(=O)(=O)c2cc3cc(Br)ccc3oc2=O)cc1 | inactive
29 | N#Cc1c(N)n(Cc2ccccc2)c(=O)c2cc([N+](=O)[O-])ccc12 | inactive
30 | COc1cc(/C=C/c2nc(O)c3ccccc3n2)cc(Cl)c1O | inactive
31 | Nc1ccc2c(C(F)(F)F)cc(=O)oc2c1 | inactive
32 | O=C1OCCN1C(=O)[C@H]1[C@H](c2ccccc2)C(c2ccc(F)cc2)=NN1c1ccc(Br)cc1 | inactive
33 | O=C(CNC(=O)C1CCCCC1)OCn1nnc2ccccc2c1=O | inactive
34 | CCCCCc1cc(=O)oc2c(C(CCN3CCCC(C)C3)c3ccc(OC)cc3)c(OC)cc(OC)c12 (stereo not drawn) | 31.6 µM (active)
35 | CCOC(=O)c1cc2c(=O)n3ccccc3nc2n(CCOC)/c1=N\C(=O)C(C)(C)C | inactive
36 | CCCCCc1c(-c2ccc(Cl)cc2)ncn1CCc1ccccc1OC | 39.8 µM (active)
37 | O=C(CCc1ccccc1)NCC1(c2ccccc2)CCCC1 | inactive
38 | O=C1/C(=C\Nn2cnnc2)c2ccccc2C(=O)N1c1ccccc1F | inactive
39 | O=c1c2ccccc2[nH]c(=S)n1Cc1ccc2c(c1)OCO2 | inactive
40 | COc1ccc(-c2ccc3[nH]c4c(c3c2)CCN2C[C@@H]([C@H](C)O)[C@@H](N(C)C(=O)Nc3cc(Cl)cc(Cl)c3)C[C@@H]42)cc1 | 35.5 µM (active)
41 | Cc1cc(C)cc(NC(=O)Cn2cc(C=O)c3ccccc32)c1 | inactive
42 | C=CCC[C@@H](Cc1ccc(F)cc1)C(=O)OC[C@@H]1CCCN1C(=O)[C@@H](CC=C)CC(=O)N[C@@H](CO)Cc1ccccc1 | 28.2 µM (active)
43 | Cc1cc(C)c2cc(N)c(Cl)nc2n1 | inactive
44 | CCN(CC)CCN1C2=C(C(=O)CC(C)(C)C2)C(c2cccc(F)c2)C2=C1CC(C)(C)CC2=O | inactive
45 | O=c1cc(-c2ccccc2)[nH]n1-c1ccc([N+](=O)[O-])cc1 | 20 µM (active)
46 | CCCCCc1c(-c2cccc(Br)c2)ncn1CCc1ccccc1OC | 39.8 µM (active)

Row | SMILES | Potency
47 | O=C(Cc1ccccc1)Nc1nc(-c2ccc(F)c(F)c2)cs1 | inactive
48 | COc1ccccc1C1c2c(-c3ccc(Cl)cc3)n[nH]c2C(=O)N1c1ccc(C)cc1 (stereo not drawn) | 39.8 µM (active)
49 | CSC1=NCCN1S(=O)(=O)c1ccc(F)cc1 | inactive
50 | Cc1cc(C)c2nc(NCCCNC(S)=NCCCN(C)C)c(C#N)cc2c1 | inactive
51 | COc1ccc(C2NS(=O)(=O)N=C2N)cc1 (stereo not drawn) | inactive
52 | CCOC(=O)c1c(N)sc(C(=O)Nc2ccccc2)c1C | inactive
53 | CCN(Cc1cc(=O)n2cc(Cl)c(C)c(Cl)c2n1)Cc1nc(O)c2ccccc2n1 | inactive
54 | COc1ccc2nc(N3CCC(O)CC3)c(C#N)cc2c1 | inactive
55 | CCOc1cc(Br)c(/C=C2/C(=O)N(C)C(=S)N2CC(=O)OC)cc1OC | inactive
56 | CCOC(=O)C(CC(=O)O)NCc1ccco1 (stereo not drawn) | inactive
57 | Cc1cccc2c(C(=O)O)c3cccc(C)c3nc12 | inactive
58 | O=C(CN1CCc2ccccc21)Nc1ccc2c(c1)OCCCO2 | inactive
59 | O=C1c2cccc3c([N+](=O)[O-])ccc(c23)C(=O)N1Cc1cccnc1 | inactive
60 | CC(=O)c1c(C)[nH]c(C(=O)COC(=O)COc2ccccc2F)c1C | inactive
61 | Cc1ccc(-n2[nH]c(C)c(/C=N/Nc3ccc([N+](=O)[O-])cc3[N+](=O)[O-])c2=O)cc1 | 14.1 µM (active)
62 | Cc1cc(NC(C)C)n2c(nc3ccccc32)c1C#N | inactive
63 | CCOc1ccc2nc(N3CCCN(C(=O)Nc4ccccc4C)CC3)c(C#N)cc2c1 | inactive
64 | O=C(CCn1c(=S)oc2ccccc21)Nc1ccccc1F | inactive
65 | COc1ccc(CN2C(=O)/C(=C\NNC(=O)c3cccnc3)c3ccccc3C2=O)cc1 | inactive
66 | COc1cc(/C=C/c2ccc3cccc(O)c3n2)ccc1O | inactive
67 | c1ccc(COc2ncnc3c2ncn3CCCNCC(c2ccccc2)c2ccccc2)cc1 | 25.1 µM (active)
68 | O=C(Nc1ccc(Cl)cn1)c1ccccc1SCc1ccccc1 | inactive
